Screens from PubChem.
In the library only some 2.7% were active in any assay of this set; here they are far more common.
PAX8 inh HTS – inhibitors of PAX8 transcriptional activity in RMG-I cells; RMG-I TPO-luciferase reporter, SteadyGlo, 24 h; 1.2% of 360,000 active; inhibition, % at 12.6 µM;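 active means mean replicate inhibition at least 60% with every replicate also reaching 60%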;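 further: luciferase light reporting Pax8 driven TPO promoter activity; plate controls were median of neutral control wells for no effect and mitoxantrone controls for full effect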
EWS-Fli inh – blocks EWS/Fli oncoprotein-driven transcription | inhibition, % at 12.6 µM | A673 NR0B1-luciferase reporter, viability-normalised | AID 651661 | 0.67% of 350,000 active;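 active means mean inhibition of at least 50% after viability correction, with every replicate also passing that limit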;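 further: firefly luciferase signal divided by Alamar Blue viability fluorescence both relative to DMSO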
PGC1a acetyl inh – PGC1a acetylation modulation, inhibitor mode. U2OS PGC1a acetylation, AlphaScreen anti-acetyl-lysine; with virally co-expressed GCN5 acetyltransferase. inhibition, % at 15.6 µM. 0.17% of 350,000 active;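 active means every replicate shows inhibition of at least 40%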;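 further: 0% = neutral control wells and 100% = positive control wells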
Env fusion inh – HIV envelope-mediated fusion inhibition; 1.1% of 360,000 active; inhibition, % at 12.3 µM; AID 651610; HeLa-JRFL Env/CEM21 cell fusion, luciferase;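 active means mean replicate inhibition score of at least 50 and every replicate individually at or above 50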;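 further: 0% = plate neutral controls and 100% = maraviroc near 300 nM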
GSIS activator – primary screen for activators of insulin secretion dependent on glucose, INS-1E cells, GLuc reporter luminescence | INS-1E GLuc reporter insulin secretion, 2-3 h | 0.61% of 370,000 active | AID 743287 | activation, % at 16.6 µM;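 active means lowest replicate activation of at least 40%, so every replicate reaches that level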;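 further: 0% = median of neutral control wells and 100% = median of IBMX positive control wells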
CFTR F508del cor – CFTR F508del correction in bronchial cells; CFBE cells, YFP halide quenching; stimulated with forskolin plus potentiator P3; % fluorescence drop versus neutral controls; AID 720511; activity (quench increase), % at 7.58 µM; 0.36% of 350,000 active;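 active means mean added fluorescence quench of at least 8% versus neutral control, with both replicates also reaching 8%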;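 further: cells transiently co-express mutant CFTR-F508del with the halide-sensitive YFP; corrector assay measuring rescue of mutant channel to the surface after 24 h compound exposure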
* hit, by the source's call; ? = inconclusive; . = no result shown; [ ] = remark or other dose.

SMILES | PAX8 inh HTS | EWS-Fli inh | PGC1a acetyl inh | Env fusion inh | GSIS activator | CFTR F508del cor
CCC(=O)Nc1cc2c(cc1C(C)=O)OCCO2 | . | . | -0.5 | . | . | .
C[C@H](CO)N1C[C@H](C)[C@H](CN(C)S(=O)(=O)c2ccccc2)Oc2cc(-c3cccc(F)c3)ccc2S1(=O)=O | . | 5.1 | 2.7 | 83.2*[16.7 µM] | -24.2 | 0.6
Cc1ccccc1OCCCCn1cnc2ccccc21 | -3.6 | . | -1.9 | 65.2* | . | .
CCC(=O)NC(c1ccccc1OC)c1ccc2cccnc2c1O (configuration not stated) | . | . | 19.7 | . | . | .
C=C(C)C(=O)Nc1nnc(-c2cccs2)s1 | 23.8 | . | . | 6.7 | 118.5* | .
Cc1ccc(S(=O)(=O)N(C)C[C@@H]2Oc3ncc(-c4ccccc4)cc3C(=O)N([C@H](C)CO)C[C@@H]2C)cc1 | . | 14.0 | -19.1 | 10.7[16.7 µM] | -17.7 | -0.5
C[C@H](CO)N1C[C@H](C)[C@@H](CN(C)S(=O)(=O)c2ccc(F)cc2)OCCCC[C@H](C)Oc2ccc(NS(=O)(=O)c3ccc(Cl)cc3)cc2C1=O | 90.0* | -12.3 | 5.5 | -4.9[16.7 µM] | -18.8 | 1.1
Cc1ccc(C=Nc2ccc(N(C)C)cc2)o1 | . | -35.8 | 12.7 | . | -15.6 | -1.4
c1cncc(CNc2ncnc3ccc(-c4ccoc4)cc23)c1 | -18.2 | -12.7 | 55.1* | 47.4 | . | -1.4
COc1ccc(CN(C)C[C@@H]2Oc3ccc(NC(=O)Nc4c(C)noc4C)cc3C(=O)N([C@H](C)CO)C[C@H]2C)cc1 | -23.3 | 7.3 | -18.0 | 4.3[16.7 µM] | 4.1 | -2.8
Cc1ccc(S(=O)(=O)Nc2cccc3c2O[C@@H](CN(C)C(=O)Nc2ccc(C(F)(F)F)cc2)[C@@H](C)CN([C@H](C)CO)C3=O)cc1 | 104.3* | 0.1 | 4.3 | -56.2[16.7 µM] | -26.7 | -0.1
COc1cccc(CNC(=O)CCn2c(=O)oc3ccccc32)c1 | . | . | 1.9 | -82.9 | . | .
COCCCNC(=S)Nc1cc2oc3ccccc3c2cc1OC | 16.6 | . | 4.6 | 67.6* | -5.7 | ?
COC(=O)C[C@H]1CC[C@H]2[C@@H](COc3ccc(NS(=O)(=O)c4cccc(F)c4)cc3C(=O)N2C)O1 | -13.0 | -3.3 | 7.0 | 3.8[16.7 µM] | 10.5 | 1.7
O=C(C[C@@H]1CC[C@H]2[C@@H](COC[C@H](O)CN2Cc2nccs2)O1)NCc1ccccc1F | -3.2 | 3.6 | 6.5 | . | 13.5 | -2.1
COCC(=O)Nc1ccc2c(c1)C(=O)N(C)C[C@@H](OC)[C@H](C)CN(C(C)=O)[C@H](C)CO2 | . | -7.1 | 0.9 | 85.3*[16.7 µM] | 3.8 | -0.1
CCOc1ccc2nc(NCCNC(=O)Nc3ccccc3)c(C#N)cc2c1 | 8.3 | . | 64.2* | -73.3 | 200.2* | .
CCN(CC)S(=O)(=O)c1cccc(C(=O)Nc2ccc(C#N)cc2)c1 | . | . | . | 57.1* | . | .
CCC(=O)N1[C@H](CN(CC)C(=O)c2ccc(F)cc2)[C@H](c2ccccc2)[C@@H]1CO | -4.3 | 4.7 | -9.9 | . | -2.2 | 0.9
Cc1ccccc1C(=O)NC1CCSC1=O (configuration not stated) | 3.8 | 5.3 | -7.9 | -5.2 | 121.5* | -1.1
NS(=O)(=O)c1ccc2nc(NC(=O)c3ccc4c(c3)OCCO4)sc2c1 | -15.8 | -10.1 | 0.9 | -26.5 | 9.6 | 8.9*
CC1(C)C2CCC1(C)C(OC(=O)C[n+]1ccccc1)C2 (configuration not stated) | 6.1 | 8.5 | -7.8 | 3.1 | 6.2 | -0.8
CCOc1ccccc1NC(=O)/C(C#N)=C/c1c(C)nn(-c2ccc(F)cc2)c1Cl | 5.9 | 0.0 | . | -75.8 | 12.5 | -1.5
O=C(Nc1ccc(F)cc1)N1CCCCN2[C@@H](CO)[C@H](c3ccc(C#Cc4ccccc4)cc3)[C@@H]2C1 | 69.9* | 60.5* | -12.7 | . | -28.0 | 3.1
Cc1cc(O)c(C(C)C)cc1N=Nc1ccccc1C(=O)O | 33.4 | -27.8 | 3.0 | 6.6 | -52.5 | -1.6
C[C@H](NC(=O)C[C@@H]1C[C@H]2c3cc(NC(=O)C4CCOCC4)ccc3O[C@H]2[C@@H](CO)O1)c1ccccc1 | -16.5 | -7.0 | -3.3 | 11.8[16.7 µM] | 16.2 | -0.2
Cc1cc(-n2c(C)cc(C(=O)CSc3ncnc4ccccc34)c2C)no1 | 26.7 | . | 5.8 | 51.2* | . | .
C[C@@H]1CN([C@H](C)CO)S(=O)(=O)c2ccc(-c3ccccc3)cc2O[C@@H]1CN(C)C(=O)C1CCC1 | . | 8.6 | -15.4 | -4.1[16.7 µM] | -12.2 | -2.7
C[C@H]1CN([C@@H](C)CO)C(=O)Cc2cc(NS(=O)(=O)c3ccccc3)ccc2O[C@@H]1CN(C)Cc1ccc(Cl)c(Cl)c1 | ? | 13.0 | 27.8 | 57.6*[16.7 µM] | 2.5 | -5.1
